31 molecules from PubChem BioAssay (NCI) can be followed below.

Compounds without any hit were thinned out: in the full panel of roughly 83,000, 20% have a hit.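 48-hour exposure, single concentration, 96-well plates; percent growth endpoint where 0 means no net growth. Active: below 10.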 Unmarked numbers belong to inactive results. Activity calls are given as the source filed them.

Experiment in all cases: NCI-60 one-dose screen, 48 h (100 = growth as untreated, 0 = no growth, -100 = all killed)
Common to all, as to details: 10 µM unless noted

The subject of assay [1] is T-47D breast.
Assay [2] concerns BT-549 breast.
Assay [3] has as its system MDA-MB-435 melanoma.
Assay [4] deals with SW-620 colon.
The test system of assay [5] is MCF7 breast.
Assay [6] has as its system HCT-116 colon.
Assay [7] relates to HCC-2998 colon.
Assay [8] has as its system KM12 colon.

As to `CNC(C)[C@H]1CCC2C3CC=C4C(=O)[C@@H](NC(=O)C=C(C)C)CC[C@]4(C)C3CC[C@@]21C` (stereo partly drawn), the growth is -21% (active) in assay [1]; 35.9% in assay [2]; -40.6% (active) in assay [3]; -52% (active) in assay [4]; -41.8% (active) in assay [5]; -30% (active) in assay [6]. Besides, the growth in assay [7] is -6.4% (active); in assay [8] it was 10.1%.
On to `N#Cc1cccc(C2C3=C(COC3=O)N(CCO)c3cc4c(cc32)OCO4)c1` (stereo not drawn), for which the growth was 20.8% in assay [1]; 38.7% in assay [2]; 0.432% (active) in assay [3]; 16.3% in assay [4]; 22.4% in assay [5]; 17% in assay [6]. The growth was 83.5% in assay [7] and 27.9% in assay [8].
`N#Cc1ccc(O)c(C2=NCC(Cc3ccccc3)O2)c1` (stereo not drawn): the growth in assay [1] was -1.96% (active); in assay [2] it was 37.7%; in assay [3], 64.5%; in assay [4], 40.2%; in assay [5] it was 39%; in assay [6], 14.9%. The growth is 72.3% in assay [7] and 40.9% in assay [8].
As to `CCOC(=O)c1cc(C(=O)c2cc(OC)c(OC)c(OC)c2)n2ccccc12`, the growth was 47.5% in assay [1]; 40% in assay [2]; -41.8% (active) in assay [3]; 29.8% in assay [4]; 23.7% in assay [5]; 18.9% in assay [6]. The growth in assay [7] is 39.4%; in assay [8], 25.2%.
`CNC(=O)c1cc(Oc2cccc3nc(NC(=O)Nc4cc(C(F)(F)F)ccc4Cl)ccc23)ccn1`: the growth in assay [1] was 78.1%; in assay [2], 85%; in assay [3], 74.1%; in assay [4] it was 112%; in assay [5], 85%; in assay [6] it was 60.1%. Also, the growth in assay [7] is 115%; in assay [8] it was 96.7%.
`Fc1ccc(Cn2cc(CSc3nc4ccccc4o3)nn2)cc1`: the growth in assay [1] is 85.3%; in assay [2], 103%; in assay [3], 102%; in assay [4], 101%; in assay [5] it was 93.8%; in assay [6], 92.3%. In addition, the growth was 109% in assay [7] and 97.6% in assay [8].
For `COc1ccc(C[n+]2c3ccccc3n3c4ccc(N)cc4ccc32)c(OC)c1OC`, the growth is 5.52% (active) in assay [1]; 5.31% (active) in assay [2]; 53.9% in assay [3]; 82.1% in assay [4]; 31.9% in assay [5]; 71.9% in assay [6]. Further, the growth was 67.9% in assay [7] and 19.9% in assay [8].
As for `C=C(C)[C@@H]1CC[C@]2(C)[C@H](CC=C3[C@@H]4CC(C)(C)CC[C@]4(CO)CC[C@]32C)[C@@]1(C)CCCN`, the growth in assay [1] was -26.5% (active); in assay [2], 64.6%; in assay [3], -84% (active); in assay [4], -81.9% (active); in assay [5] it was -41.4% (active); in assay [6] it was -79.6% (active). For the same molecule, the growth in assay [7] is -76% (active); in assay [8], -53.9% (active).
Turning to `COc1ccc(-c2nc(/C=C3\C(=O)N(C)c4ccccc43)c3ccccn23)cc1`, the growth in assay [1] was 76%; in assay [2], 104%; in assay [3], 104%; in assay [4], 84.7%; in assay [5], 61.9%; in assay [6], 56.5%. Further, the results for the growth in assay [7] and in assay [8] were 102% and 93.7%, respectively.
For the molecule `COc1ccc(N2CCC(=S)NC2=S)cc1`, the growth in assay [1] is 102%; in assay [2], 105%; in assay [3], 96.3%; in assay [4] it was 104%; in assay [5] it was 94.6%; in assay [6], 104%. Besides, the figures for the growth in assay [7] and in assay [8] were 104% and 101%, respectively.
On to `CCOC(=O)/C=C1\S/C(=N\Nc2cc(=O)[nH]c3ccccc23)N(c2ccccc2)C1=O`, for which the growth in assay [1] was 94.6%; in assay [2], 98.4%; in assay [3], 106%; in assay [4], 101%; in assay [5] it was 91.5%; in assay [6] it was 98.5%. Moreover, the growth in assay [7] is 110%; in assay [8], 101%.
For the molecule `Cc1c2cccnc2c(C)c2c1c1cc(CO)ccc1n2C`, the growth in assay [1] was 17%; in assay [2] it was 35%; in assay [3], 22.6%; in assay [4], 15.8%; in assay [5], 6.87% (active); in assay [6] it was 6.95% (active). Also, the growth in assay [7] is 34.7%; in assay [8], 31.1%.
On to `Cc1cccc(N2CCC(=O)NC2=S)c1`, for which the growth in assay [1] is 105%; in assay [2] it was 104%; in assay [3], 106%; in assay [4], 103%; in assay [5] it was 97.1%; in assay [6] it was 93.2%. The growth in assay [7] was 95.4%; in assay [8], 107%.
Turning to `O=C1Nc2ccccc2C1(c1c[nH]c2ccccc12)c1c[nH]c2ccccc12`, the growth in assay [1] is -21.2% (active); in assay [2] it was -17.7% (active); in assay [3], 85%; in assay [4], 77%; in assay [5], -1.78% (active); in assay [6], 36.6%. In addition, the values for the growth in assay [7] and in assay [8] were 26.4% and 11.9%, respectively.
With `COCCn1cc(-c2csc(-c3c[nH]c4ccc(Br)cc34)n2)c2cccnc21`, the growth in assay [1] was -1.1% (active); in assay [2], 22.6%; in assay [3], 29%; in assay [4], 27.9%; in assay [5], 12%; in assay [6], 24.2%. The growth in assay [7] was 15.3%; in assay [8] it was 13.4%.
As for `Cc1ccc(S(=O)(=O)c2nc(-c3ccccc3)oc2Sc2nc3ccccc3s2)cc1`, the growth was 62.7% in assay [1]; 17.6% in assay [2]; 54.7% in assay [3]; 54.7% in assay [4]; 58% in assay [5]; -1.16% (active) in assay [6]. The growth in assay [7] is 107%; in assay [8], 97.2%.
In the case of `COc1cccc(NCc2nnc(Nc3ccc(Cl)cc3)c3ccccc23)c1`, the growth in assay [1] is -8.49% (active); in assay [2], -12.2% (active); in assay [3], -10.3% (active); in assay [4], 11.9%; in assay [5], -1.96% (active); in assay [6], -44.2% (active). Besides, the results for the growth in assay [7] and in assay [8] were 2.79% (active) and -24.9% (active), respectively.
Regarding `O=C1/C(=C\c2ccccn2)c2ccccc2N1c1c(Cl)cccc1Cl`, the growth was 4.47% (active) in assay [1]; -17.7% (active) in assay [2]; -5.05% (active) in assay [3]; -56.9% (active) in assay [4]; 2.29% (active) in assay [5]; -94.4% (active) in assay [6]. Besides, the growth is -82.1% (active) in assay [7] and -2.11% (active) in assay [8].
`O=[N+]([O-])c1ccc(-c2cn3nc(-c4c[nH]c5ccccc45)sc3n2)cc1`: the growth was 64.8% in assay [1]; 99.5% in assay [2]; 107% in assay [3]; 99.9% in assay [4]; 79.5% in assay [5]; 90.8% in assay [6]. The results for the growth in assay [7] and in assay [8] were 86.1% and 83.2%, respectively.
In the case of `Cc1ccc(S(=O)(=O)OCCCOS(=O)(=O)c2ccc(C)cc2)cc1`, the growth in assay [1] is 99.3%; in assay [2] it was 96.2%; in assay [3] it was 101%; in assay [4], 103%; in assay [5], 91.2%; in assay [6], 94.1%. The growth is 99.7% in assay [7] and 99.1% in assay [8].
With `S=c1nc2oc(-c3ccccc3)c(-c3ccccc3)c2c(/N=C\c2ccco2)[nH]1`, the growth was 65.9% in assay [1]; 103% in assay [2]; 108% in assay [3]; 101% in assay [4]; 93.1% in assay [5]; 84.4% in assay [6]. The growth in assay [7] was 109%; in assay [8] it was 94.1%.
For `COc1ccc2c(c1)/C(=N/c1n[nH]c(=S)s1)C(=O)N2`, the growth in assay [1] was 69.6%; in assay [2] it was 113%; in assay [3], 104%; in assay [4], 91.3%; in assay [5], 25.1%; in assay [6], 103%. Moreover, the growth in assay [7] was 107%; in assay [8], 89%.
Consider `COc1ccc2c(c1)c(-c1nc(-c3c[nH]c4ncccc34)cs1)cn2CCO`, for which the growth in assay [1] was 23.4%; in assay [2], 41.7%; in assay [3], 66.5%; in assay [4] it was 63.1%; in assay [5] it was 20.1%; in assay [6] it was 50.9%. Moreover, the figures for the growth in assay [7] and in assay [8] were 58.9% and 20.7%, respectively.
For the molecule `CNC(=O)c1ccccc1Nc1nc(Nc2cc(OC)c(OC)c(OC)c2)ncc1Br`, the growth in assay [1] was -25.2% (active); in assay [2], -93.5% (active); in assay [3], 6.45% (active); in assay [4], 5.27% (active); in assay [5] it was 1.48% (active); in assay [6], 1.45% (active). In addition, the growth in assay [7] is -32.5% (active); in assay [8], 7.57% (active).
In the case of `O=c1c2ccccc2c(=O)c2c1sc1c(=O)c3ccc(O)cc3c(=O)c12`, the growth is -27.5% (active) in assay [1]; -92.6% (active) in assay [2]; -86.2% (active) in assay [3]; -71.1% (active) in assay [4]; -52.2% (active) in assay [5]; -29.2% (active) in assay [6]. Further, the figures for the growth in assay [7] and in assay [8] were -60.5% (active) and -31.5% (active), respectively.
Regarding `Nc1ncnc2c1N=C(c1ccc3c(c1)OCO3)CC(c1cccc(Nc3ccnc4cc(C(F)(F)F)ccc34)c1)N2` (stereo not drawn), the growth in assay [1] was 87.5%; in assay [2], 112%; in assay [3], 92.6%; in assay [4] it was 69.1%; in assay [5], 36.6%; in assay [6], 70.3%. Also, the growth in assay [7] was 90.6%; in assay [8] it was 50.1%.
As to `COc1ccc(C(=O)Cn2c(C(=O)c3ccc(Cl)cc3)nc3ccccc32)cc1`, the growth in assay [1] is 73.8%; in assay [2], 88.8%; in assay [3], -8.55% (active); in assay [4] it was 32.7%; in assay [5] it was 20.4%; in assay [6] it was 26.9%. In addition, the figures for the growth in assay [7] and in assay [8] were 72.7% and 38.2%, respectively.
`COc1cc(OC)cc(-c2ccc(-c3ccc(C(=N)N)o3)o2)c1`: the growth in assay [1] was 49.3%; in assay [2], 85.8%; in assay [3], -27.5% (active); in assay [4], 2.04% (active); in assay [5] it was 8.92% (active); in assay [6], -8.08% (active). The growth in assay [7] is -36.8% (active); in assay [8] it was 17.6%.
For `Cc1ccc(C(=O)c2ccc(CC(=O)NN3C(=O)c4ccccc4C3=O)n2C)cc1`, the growth was 98.3% in assay [1]; 110% in assay [2]; 99.6% in assay [3]; 99.3% in assay [4]; 91.4% in assay [5]; 107% in assay [6]. The growth in assay [7] is 104%; in assay [8], 102%.
As to `Nc1[nH]c(=S)nc2oc(-c3ccccc3)c(-c3ccccc3)c12`, the growth is 96.8% in assay [1]; 106% in assay [2]; 104% in assay [3]; 106% in assay [4]; 96.6% in assay [5]; 101% in assay [6]. Moreover, the growth is 110% in assay [7] and 98.9% in assay [8].
As to `CCN1C(=O)N(CC)C2C1NN=c1s/c(=C3\C(=O)N(CC(C)C)c4ccccc43)c(=O)n12` (stereo not drawn), the growth is 73.8% in assay [1]; 17.5% in assay [2]; -16.4% (active) in assay [3]; 33.9% in assay [4]; 15.1% in assay [5]; 11.9% in assay [6]. Besides, the growth in assay [7] is 13.8%; in assay [8] it was 20.9%.
